This note sets out measurements from PubChem BioAssay (EPA / NIEHS).

The term AC50 denotes the concentration at which the activity in the assay is half-maximal.

The nature of assay [1]: ATG_XTT_Cytotoxicity: Cytotoxicity Assessment in the Attagene TRANS-FACTORIAL HepG2 Assay (AID 2283584).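 As to AC50: cells exposed to compound for 24 h before reading; active means loss of viability signal versus DMSO baseline.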 The procedure, abridged: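 XTT readout of cell number in transfected HepG2 cells, 24 h post-dosing; DMSO serves as negative control and baseline, with activity taken as loss of viability signal.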
Assay [2] can be described thus: TOX21_p53_BLA_p2_viability: Viability Assessment in the Tox21 HCT-116 p53 Agonism Beta-lactamase Assay, Phase 2 (AID 2283591).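 Also: compound exposure lasted 16 h at 37 °C; actives lower the ATP signal meaning cytotoxicity.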 The essentials: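 HCT116 p53-bla cells, 4000/well, dosed after 5 h plating (217-fold dilution of DMSO stocks) and incubated 16 h at 37C. Viability taken as cellular ATP by CellTiter-Glo luminescence after 30 min RT; signal loss marks cytotoxicity.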

The nature of assay [3]: TOX21_p53_BLA_p3_viability: Viability Assessment in the Tox21 HCT-116 p53 Agonism Beta-lactamase Assay, Phase 3 (AID 2283593).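 Also: cells exposed to compound for 16 h before reading.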 The essentials: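 HCT116 cells, 4000/well, dosed 5 h after plating by pin transfer (217-fold dilution from DMSO stock) and incubated 16 h at 37C, 5% CO2. Viability read as ATP luminescence with CellTiter-Glo after 30 min at room temperature.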
A short description of assay [4]: TOX21_p53_BLA_p4_viability: Viability Assessment in the Tox21 HCT-116 p53 Agonism Beta-lactamase Assay, Phase 4 (AID 2283597).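 Also: hits lower the luminescence signal meaning cytotoxicity.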 The procedure, abridged:
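We seeded HCT116 p53 reporter cells at 4000/well and waited 5 h. We then added compounds in DMSO at a 217-fold dilution and incubated for 16 h. Viability was read as CellTiter-Glo luminescence after 30 min at RT.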

The target of assay [5] is Cellular tumor antigen p53 (Homo sapiens) (UniProt P04637). Description: TOX21_p53_BLA_p5_ratio: Tox21 HCT-116 p53 Agonism Beta-lactamase Assay, Ratio, Phase 5 (AID 2283599). The procedure, abridged: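 HCT-116 p53-bla cells (4000/well) plated 5 h, dosed with compound (217-fold DMSO dilution) for 16 h at 37 C; CCF4-AM substrate 2 h at room temperature. Activity is the 460/530 nm emission ratio (405 nm excitation), fitted in gain-of-signal direction versus DMSO.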
Cellular tumor antigen p53 (Homo sapiens), sequence (P04637 whole entry, looked up): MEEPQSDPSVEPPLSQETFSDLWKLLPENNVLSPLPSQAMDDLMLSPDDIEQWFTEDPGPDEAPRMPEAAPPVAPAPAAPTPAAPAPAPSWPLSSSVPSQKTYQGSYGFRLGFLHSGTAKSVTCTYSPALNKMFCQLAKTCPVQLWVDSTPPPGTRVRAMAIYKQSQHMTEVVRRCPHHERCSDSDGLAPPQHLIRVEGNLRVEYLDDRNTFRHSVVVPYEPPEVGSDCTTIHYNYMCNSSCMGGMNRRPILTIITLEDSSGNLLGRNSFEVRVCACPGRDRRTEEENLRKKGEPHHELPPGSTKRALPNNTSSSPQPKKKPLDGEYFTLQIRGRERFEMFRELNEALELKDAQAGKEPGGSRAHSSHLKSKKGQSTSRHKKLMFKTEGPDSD

A short description of assay [6]: TOX21_p53_BLA_p5_viability: Viability Assessment in the Tox21 HCT-116 p53 Agonism Beta-lactamase Assay, Phase 5 (AID 2283600). The procedure, abridged: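 Compounds, pinned from DMSO at 217-fold dilution, were left on the cells for 16 h. The viability endpoint was ATP content measured by CellTiter-Glo luminescence, where falling signal reflects cytotoxicity.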
The target in assay [7] is Cellular tumor antigen p53 (Homo sapiens) (UniProt P04637). Kind of assay: TOX21_p53_BLA_p4_ratio: Tox21 HCT-116 p53 Agonism Beta-lactamase Assay, Ratio, Phase 4 (AID 2283601). The essentials: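 HCT-116 p53 beta-lactamase reporter cells (4000/well) preincubated 5 h, then compound (217-fold dilution of DMSO stock) for 16 h at 37C. CCF4-AM substrate added 2 h at room temperature; 460/530 nm emission ratio fitted upward versus DMSO.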

The target is the same in assay [8]. Kind of assay: TOX21_p53_BLA_p2_ratio: Tox21 HCT-116 p53 Agonism Beta-lactamase Assay, Ratio, Phase 2 (AID 2283592). The procedure, abridged: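 In this cell-based reporter format, HCT116 cells were dosed with chemicals delivered from DMSO by 217-fold dilution and incubated 16 h at 37C. Emission at 460 and 530 nm after 2 h CCF4-AM loading provided the ratio, fitted upward versus DMSO.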

Assay [9] shares this target. Kind of assay: TOX21_p53_BLA_p3_ratio: Tox21 HCT-116 p53 Agonism Beta-lactamase Assay, Ratio, Phase 3 (AID 2283596). The essentials: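 HCT116 p53-bla cells (4000/well) given compound in DMSO (217-fold dilution) after 5 h, incubated 16 h at 37C. CCF4-AM substrate 2 h at room temperature; 460/530 nm emission ratio, gain fitted against DMSO.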

Results filed as inconclusive are left out. Where a structure was tested more than once in an assay, its records may differ in their call. Calls of active or inactive are those of the source. The calls were made as follows: active = hit-call score of the fitted dose curve at least 0.9, where 1 is the maximum; inconclusive = response in the unintended direction; inactive = score below 0.9.

Take `C=CC(=O)OCCn1c(=O)n(CCOC(=O)C=C)c(=O)n(CCOC(=O)C=C)c1=O`: the AC50 was 71 µM (active) in assay [1], 46.1 µM (active) in assay [2] and 15.4 µM (active) in assay [4]. In addition, the compound was called inactive in [3], in assay [5], in [6] and in [7].
With `CCCCCCCCC`, the call in [1], in assay [2], in [8], in assay [9], in assay [4] and in assay [6] was inactive.
As for `C=C(C)C(=O)O`, the compound was classed as inactive in assay [1], in [2], in assay [3], in [9], in assay [4] and in assay [5]. In addition, the outcome in assay [6] and in assay [7] was inactive.
As for `CC(=O)[O][Al][O]C(C)=O`, the call in [1], in assay [2] and in assay [4] was inactive.
Turning to `COC(=O)c1ccc(C)cc1`, the compound was called inactive in [1], in assay [8], in assay [3], in assay [9], in assay [4] and in [5]. In addition, the outcome in assay [7] was inactive. The concentration at half-maximal activity (AC50) is 0.000353 µM (active) in assay [9] and 0.000134 µM (active) in assay [7].
As for `CCCCCCOC(=O)CCCCC`, the outcome in [1], in [8], in [3], in assay [9], in assay [5] and in assay [7] was inactive.
